Values joined by “and” are separate entries in the source; they are usually repeats but may differ in a detail not shown here. Equal entries are not always repeated. About 2,000 (36%) of roughly 5,500 compounds were called active. About 18% were inconclusive and are not listed. No stated cut-off is given here; in the data, active means normalized growth mostly below about 0.91 (no sharp cut-off); inconclusive means no clear call, values can overlap the other calls; inactive means mostly above about 0.92. This is one part of the list.
Assay: chemical genetic growth profiling, strain panel (AID 1159580);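 further: tested at 20 µM; growth read once vehicle control cultures reached saturation at 30 °C; 1 = growth at the plate median or of vehicle wells; lower values mean less growth of the strain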
Settings: S. cerevisiae deletion strains, growth OD

Measured: normalized growth

C=C[C@H]1CN2CC[C@H]1C[C@@H]2[C@H](O)c1ccnc2ccccc12
inactive: locus YAL013W, strain DEP1, active compounds read low 1 | locus YAL021C, strain ccr4, active compounds read low 1.01 | locus YAL026C, strain drs2, active compounds read low 0.994 | locus YAL030W, strain snc1, active compounds read low 0.999 | locus YBL061C, strain skt5, active compounds read low 0.992 | locus YBR009C, strain hhf1, active compounds read low 0.988 | locus YBR021W, strain FUR4, active compounds read low 1.02 | locus YBR023C, strain chs3, active compounds read low 0.981 | locus YBR171W, strain sec66, active compounds read low 0.988 | locus YBR229C, strain ROT2, active compounds read low 0.995 | locus YBR231C, strain swc5, active compounds read low 0.989 | locus YBR279W, strain paf1, active compounds read low 0.996 | locus YCL011C, strain gbp2, active compounds read low 0.988 | locus YCL016C, strain dcc1, active compounds read low 0.979 | locus YCL029C, strain bik1, active compounds read low 0.973 | locus YCL069W, strain vba3, active compounds read low 0.987 | locus YCR088W, strain abp1, active compounds read low 0.994 | locus YDL005C, strain med2, active compounds read low 0.975 | locus YDL035C, strain GPR1, active compounds read low 1.02 | locus YDL040C, strain nat1, active compounds read low 0.983 | locus YDL074C, strain BRE1, active compounds read low 0.999 | locus YDL101C, strain DUN1, active compounds read low 0.985 | locus YDL134C, strain PPH21, active compounds read low 0.997 | locus YDL185W, strain tfp1, active compounds read low 0.976 | locus YDL192W, strain arf1, active compounds read low 0.98 | locus YDR001C, strain nth1, active compounds read low 0.985 | locus YDR069C, strain doa4, active compounds read low 0.996 | locus YDR101C, strain arx1, active compounds read low 0.985 | locus YDR137W, strain rgp1, active compounds read low 0.99 | locus YDR150W, strain NUM1, active compounds read low 0.986 | locus YDR159W, strain sac3, active compounds read low 1.02 | locus YDR162C, strain NBP2, active compounds read low 0.988 | locus YDR195W, strain ref2 0.989 | locus YDR297W, strain sur2, active compounds read low 1.01 | locus YDR318W, strain mcm21, active compounds read low 0.985 | locus YDR334W, strain swr1, active compounds read low 0.977 | locus YDR335W, strain msn5, active compounds read low 0.99 | locus YDR388W, active compounds read low 0.988 | locus YDR392W, strain spt3, active compounds read low 0.973 | locus YDR502C, strain sam2, active compounds read low 0.982 | locus YEL003W, strain gim4, active compounds read low 0.989 | locus YEL037C, strain rad23, active compounds read low 0.983 | locus YEL061C, strain CIN8 (second series), active compounds read low 0.993 | locus YEL061C, strain CIN8, active compounds read low 0.998 | locus YER015W, strain faa2, active compounds read low 0.986 | locus YER016W, strain bim1, active compounds read low 0.987 | locus YER110C, active compounds read low 0.981 | locus YER111C, strain swi4, active compounds read low 0.975 | locus YER155C, strain BEM2 (second series), active compounds read low 0.972 | locus YER155C, strain BEM2, active compounds read low 0.995 | locus YER167W, strain BCK2, active compounds read low 1 | locus YFR010W, strain ubp6, active compounds read low 0.999 | locus YGL078C, strain dbp3, active compounds read low 1.01 | locus YGL086W, strain mad1, active compounds read low 1.01 | locus YGL167C, strain pmr1, active compounds read low 0.993 | locus YGL173C, strain kem1, active compounds read low 0.981 | locus YGL227W, strain vid30, active compounds read low 0.984 | locus YGL240W, strain doc1, active compounds read low 0.986 | locus YGL248W, strain PDE1, active compounds read low 0.994 | locus YGL253W, strain hxk2, active compounds read low 0.994 | locus YGR078C, strain PAC10, active compounds read low 0.988 | locus YGR135W, strain pre9, active compounds read low 0.978 | locus YGR229C, strain SMI1, active compounds read low 1.02 | locus YGR252W, strain gcn5, active compounds read low 1.17 | locus YHR013C, strain ard1, active compounds read low 0.962 | locus YHR027C, strain rpn1, active compounds read low 0.992 | locus YHR030C, strain SLT2, active compounds read low 0.994 and 0.988 | locus YHR079C, strain IRE1 (second series), active compounds read low 0.979 | locus YHR079C, strain IRE1, active compounds read low 1 | locus YHR094C, strain hxt1, active compounds read low 0.97 | locus YHR129C, strain ARP1, active compounds read low 0.989 | locus YHR142W, strain chs7, active compounds read low 0.974 | locus YHR200W, strain rpn10, active compounds read low 0.994 | locus YIL066C, strain RNR3, active compounds read low 0.992 | locus YIL073C, strain SPO22, active compounds read low 0.928 | locus YIL125W, strain kgd1, active compounds read low 0.988 | locus YIR030C, strain dcg1, active compounds read low 0.989 | locus YJL092W, strain hpr5, active compounds read low 0.99 | locus YJL095W, strain BCK1 (second series), active compounds read low 0.985 | locus YJL095W, strain BCK1, active compounds read low 0.977 and 1 | locus YJL115W, strain asf1, active compounds read low 0.972 | locus YJL129C, strain trk1, active compounds read low 0.992 | locus YJL134W, strain LCB3, active compounds read low 0.992 | locus YJL154C, strain vps35, active compounds read low 0.971 | locus YJL164C, strain tpk1, active compounds read low 0.987 | locus YJL166W, strain qcr8, active compounds read low 1 | locus YJL168C, strain set2, active compounds read low 0.983 | locus YJL187C, strain SWE1 (second series), active compounds read low 0.956 | locus YJR043C, strain POL32, active compounds read low 0.996 | locus YJR066W, strain TOR1, active compounds read low 0.989 | locus YJR075W, strain HOC1, active compounds read low 0.978

From PubChem BioAssay AID1159580 (chemical genetic matrix, 2015)
